Measured values published in PubChem BioAssay AID743131 (Broad Institute, 2013).
Measured potencies and affinities stand elsewhere. Inconclusive results are not listed. Active and inactive are the calls of the source.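 The calls were made as follows: active = cell viability loss with a fitted half-maximal concentration at or below twice the top valid dose; inconclusive = flat curve losing 30 to 70% viability, or a poor fit; inactive = the rest.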

Experiment: HEK293 cell cytotoxicity, dose response, cytotoxicity control, ATP luminescence, dry powder, set 3 (AID 743131)
Details: HEK293T viability, ATP luminescence CellTiter-Glo, 72 h; series mostly up to 26 µM

Structure (SMILES)	outcome
Fc1cccc2c1[nH]c(=S)n2CCOc1ccccc1	inactive
S=c1[nH]c2cccc(Cl)c2n1CCOc1ccccc1	inactive
COC(=O)C1=C(C)N(Cc2ccc(Cl)cc2)C(=S)NC1c1ccc(Br)cc1 (stereo not given)	inactive
O=c1[nH]c2ccccc2n1CCOc1ccccc1	inactive
CCOc1ccc(OCCn2c(=S)[nH]c3ccccc32)cc1	inactive
Cc1ccc(OCCn2cnc3ccccc32)cc1	inactive
COC(=O)C1=C(C)N(Cc2ccc(Br)cc2)C(=S)NC1c1ccc(OC)cc1 (stereo not given)	inactive
CCOC(=O)c1c(-c2ccc(F)cc2)csc1NC(=O)CN1CCN(CC)CC1	inactive
Cc1ccc(OCCn2c(C)nc3ccccc32)cc1	inactive
Cc1ccc2c(c1)[nH]c(=S)n2CCOc1ccccc1	inactive
Fc1ccccc1OCCn1c(=S)[nH]c2ccccc21	inactive
Cc1ccc(OCCn2c(=S)[nH]c3ccccc32)cc1	inactive
CCOC(=O)c1c(-c2ccc(OC)cc2)csc1NC(=O)CN(C)CC(=O)N(C)C	inactive
S=c1[nH]c2ccccc2n1CCOc1ccccc1	inactive
S=c1[nH]c2ccccc2n1CCOc1ccc(Cl)cc1	inactive
CCOC(=O)c1c(-c2ccc(C(C)(C)C)cc2)csc1NC(=O)CN1CCN(C)CC1	inactive
COC(=O)C1=C(C)N(Cc2ccc(Br)cc2)C(=S)NC1c1ccc(F)cc1 (stereo not given)	inactive
Cc1ccc(OCCn2c(SCCO)nc3ccccc32)c(C(C)C)c1	inactive
CCOC(=O)c1c(-c2ccc(F)cc2)csc1NC(=O)CN1CCN(C)CC1	inactive
COC(=O)C1=C(C)N(Cc2ccc(F)cc2)C(=S)NC1c1cccc(F)c1 (stereo not given)	inactive
